Data taken from the supplement of paper PMC10127200.
Where a name gives a salt, the structure may show the parent alone.

Assays:
Assay in all cases: Euclidean distance of Cell Painting phenotypic profile (signed KS, 77 features) to DMSO centroid (dimensionless distance); 5 or 10 uM (library dependent); higher = stronger phenotypic change vs DMSO (phenoactivity)
Conditions in all cases: 48 h
[1] = system: 786-O
Outline: (§1)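 Stained cells were imaged confocally at 20X with 9 fields per well, after 48 h of exposure to library compounds at 10 or 5 uM (set by library; 0.1% DMSO final). The cells were five cancer lines and a healthy fibroblast line. From the images, Harmony extracted 77 features, each expressed as a signed Kolmogorov-Smirnov statistic relative to same-plate vehicle wells. Phenoactivity is measured as Euclidean distance to the median vehicle profile, using plate-position-corrected, correlation-weighted profiles averaged across replicates at the top dose.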

[2] = system: A549
Outline: as §1

[3] = system: DU145
Outline: as §1

[4] = system: FB
Outline: as §1

[5] = system: HEPG2
Outline: as §1

[6] = system: OVCAR4
Outline: as §1

SMILES | Euclidean distance [1] | Euclidean distance [2] | Euclidean distance [3] | Euclidean distance [4] | Euclidean distance [5] | Euclidean distance [6]
COc1ccc(CNCc2cccc3ccccc23)cc1 | 1.72 | 1.46 | 0.984 | 1.27 | 0.933 | 1.04
CCn1c(=O)c(-c2cc(NC(=O)Nc3ccccc3)c(F)cc2Br)cc2cnc(NC)cc21 [Ripretinib (DCC-2618)] | 2.86 | 3.27 | 2.91 | 3.89 | 2.27 | 3.18
Oc1ccc(C2CNCCc3c2cc(O)c(O)c3Cl)cc1 (configuration not stated) [Fenoldopam mesylate] | 1.43 | 1.07 | 0.768 | 0.976 | 1.19 | 0.867
N=C(N)NCCC[C@H](N)C(=O)O [L-Arginine HCl (L-Arg)] | 1.3 | 0.522 | 0.828 | 0.796 | 0.566 | 1.14
CCOC(=O)/C=C(C)/C=C/C=C(C)/C=C/c1c(C)cc(OC)c(C)c1C [Etretinate] | 0.891 | 0.993 | 1.22 | 1.15 | 1.14 | 1.85
N=C(NOCC(O)CN1CCCCC1)c1cccnc1 (configuration not stated) | 1.13 | 0.912 | 1.06 | 1.33 | 0.604 | 1.05
CCOC(=O)c1ccc(N2NC(=O)C(=Cc3ccc([N+](=O)[O-])o3)C2=O)cc1 | 1.51 | 1.47 | 1.17 | 0.999 | 0.851 | 1.17
C[C@H]1O[C@@H](n2cc(F)c(=O)[nH]c2=O)[C@H](O)[C@@H]1O [Doxifluridine] | 0.747 | 1.07 | 0.886 | 0.864 | 2.72 | 1.03
COC1=C(OC)C(=O)C(CCCCCCCCCCO)=C(C)C1=O [Idebenone] | 1.45 | 0.641 | 0.677 | 1.22 | 1.05 | 0.744
Cc1nccn1CC1CCc2c(c3ccccc3n2C)C1=O (configuration not stated) [Ondansetron HCl] | 1.31 | 1.62 | 1.01 | 1.16 | 0.865 | 0.943
CC(O)(P(=O)(O)O)P(=O)(O)O [Etidronate] | 1.27 | 1.25 | 1.1 | 1.04 | 0.55 | 1.15
CCOC(=O)O[C@]1(C(=O)OCCl)CC[C@H]2[C@@H]3CCC4=CC(=O)C=C[C@]4(C)[C@H]3[C@@H](O)C[C@@]21C [Loteprednol etabonate] | 1.18 | 2.23 | 1.71 | 1.66 | 0.658 | 1.81
O=S(=O)(O)CCCCOC[C@H]1O[C@@H]2O[C@H]3[C@H](O)[C@@H](O)[C@@H](O[C@H]4[C@H](O)[C@@H](O)[C@@H](O[C@H]5[C@H](O)[C@@H](O)[C@@H](O[C@H]6[C@H](O)[C@@H](O)[C@@H](O[C@H]7[C@H](O)[C@@H](O)[C@@H](O[C@H]8[C@H](O)[C@@H](O)[C@@H](O[C@H]1[C@H](O)[C@H]2O)O[C@@H]8CO)O[C@@H]7COCCCCS(=O)(=O)O)O[C@@H]6COCCCCS(=O)(=O)O)O[C@@H]5COCCCCS(=O)(=O)O)O[C@@H]4COCCCCS(=O)(=O)O)O[C@@H]3COCCCCS(=O)(=O)O [Captisol (SBE-Œ≤-CD)] | 1.09 | 0.893 | 0.704 | 1.13 | 1.38 | 1.1
Cc1cc(Cl)ccc1OCCCC(=O)NO [Droxinostat] | 1.32 | 1.68 | 0.991 | 1.3 | 1.07 | 0.782
COc1cccc(N2CCN(C3=Nc4c(F)cccc4C(CC(=O)O)N3c3cc(C(F)(F)F)ccc3OC)CC2)c1 (configuration not stated) [Letermovir(AIC246)] | 1.22 | 1.44 | 0.984 | 0.978 | 0.523 | 1.01
CC(=O)NCCCS(=O)(=O)O [Acamprosate Calcium] | 0.651 | 0.371 | 0.781 | 0.789 | 0.967 | 0.839
CC(=O)NS(=O)(=O)c1ccc(N)cc1 [Sulfacetamide] | 1.08 | 0.619 | 1.45 | 1.07 | 0.298 | 1.01
CC(C)NC[C@@H](C(=O)N1CCN(c2ncnc3c2[C@H](C)C[C@H]3O)CC1)c1ccc(Cl)cc1 [Ipatasertib (GDC-0068)] | 2.48 | 2.97 | 2.12 | 2.49 | 1.13 | 2.11
CO[C@H]1C[C@@H]2CC[C@@H](C)[C@@](O)(O2)C(=O)C(=O)N2CCCC[C@H]2C(=O)O[C@H]([C@H](C)C[C@@H]2CC[C@@H](OP(C)(C)=O)[C@H](OC)C2)CC(=O)[C@H](C)/C=C(\C)[C@@H](O)[C@@H](OC)C(=O)[C@H](C)C[C@H](C)/C=C/C=C/C=C/1C [Deforolimus] | 2.73 | 2.02 | 1.35 | 3.08 | 1.23 | 2.14
COc1cc2ncnc(Nc3cccc(Cl)c3)c2cc1OC [AG-1478 (Tyrphostin AG-1478)] | 1.39 | 1.29 | 1.45 | 1.21 | 0.941 | 0.649
CNC(=O)c1cc(Oc2ccc3nc(N[C@@H]4CCCC[C@H]4O)sc3c2)ccn1 | 0.859 | 1.04 | 1.3 | 1.9 | 0.898 | 1.22
CC1(C)S[C@@H]2[C@H](NC(=O)[C@H](N)c3ccccc3)C(=O)N2[C@H]1C(=O)O [Ampicillin sodium] | 1.18 | 0.444 | 1.06 | 0.59 | 0.55 | 1.15
N#CC(c1ccc(Cl)cc1)c1c(Cl)cc(-n2ncc(=O)[nH]c2=O)cc1Cl (configuration not stated) [Diclazuril] | 1.07 | 1.53 | 0.762 | 1.53 | 2.11 | 1.22
CC(=O)Nc1cccc2c1c(Sc1ccc(Cl)cc1)c(C)n2CC(=O)O | 0.872 | 0.72 | 1.15 | 0.772 | 0.51 | 0.868
CC(C)(C)[N+]([O-])=Cc1ccc(S(=O)(=O)O)cc1S(=O)(=O)O | 1.04 | 1.8 | 0.995 | 1.52 | 1.43 | 1.57
CNCCc1ccccn1 [Betahistine 2HCl] | 1.56 | 0.851 | 1.21 | 0.822 | 0.61 | 1.03
O=C1NC(=O)C(c2ccccc2)(c2ccccc2)N1 [Phenytoin] | 0.857 | 0.495 | 1 | 1.34 | 0.945 | 0.752
